This is an account of results in PubChem BioAssay (EPA / NIEHS).

Settings in all cases: mRNA level, 48 h; actives raise or lower the signal
Read-out in assay [1]: Insulin-like growth factor-binding protein 1 (IGFBP1), IGFBP1 (gene 3484)
The assay can be described thus: LTEA_HepaRG_IGFBP1: Life Technologies and Expression Analysis (LTEA) Assay for Insulin-like growth factor-binding protein 1 (IGFBP1) using HepaRG (AID 2283508). In outline:
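Read-out is qRT-PCR transcript level normalized to three housekeeping genes, fitted in both directions against 0.5% DMSO. Differentiated HepaRG cells received eight half-log concentrations (top 100 uM) in duplicate for 48 h in serum-free induction medium.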

Read-out in assay [2]: Interleukin 6 (IL6), IL6 (gene 3569)
The assay can be described thus: LTEA_HepaRG_IL6: Life Technologies and Expression Analysis (LTEA) Assay for Interleukin 6 (IL6) using HepaRG (AID 2283509). In outline:
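Changes in IL6 mRNA, up or down relative to 0.5% DMSO controls, were derived from concentration-response curves in human HepaRG cells treated for 48 h at up to 100 uM, with ACTB, GAPDH and POLR2A as normalizers.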

Read-out in assay [3]: Interleukin 6 Receptor (IL6R), IL6R (gene 3570)
In words: LTEA_HepaRG_IL6R: Life Technologies and Expression Analysis (LTEA) Assay for Interleukin 6 Receptor (IL6R) using HepaRG (AID 2283510). In outline: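 In this HepaRG screen, test chemicals act on cells for 48 h at up to 100 uM (eight half-log points, duplicate wells). IL6R expression is quantified by qRT-PCR after normalization to ACTB, GAPDH and POLR2A, with DMSO as baseline.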

Read-out in assay [4]: Potassium channel subfamily K member 1 (KCNK1), KCNK1 (gene 3775)
In words: LTEA_HepaRG_KCNK1: Life Technologies and Expression Analysis (LTEA) Assay for Potassium channel subfamily K member 1 (KCNK1) using HepaRG (AID 2283511). Put shortly: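 Human HepaRG cultures receive test chemicals for 48 h in 0.5% DMSO, top concentration 100 uM with half-log dilutions. Induction or suppression of KCNK1 mRNA relative to DMSO is derived by bidirectional fitting of qRT-PCR data.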

Read-out in assay [5]: JUN Transcription Factor, JUN (gene 3725)
In words: LTEA_HepaRG_JUN: Life Technologies and Expression Analysis (LTEA) Assay for JUN Transcription Factor using HepaRG (AID 2283513). Put shortly: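 Gene-expression endpoint: JUN mRNA (qRT-PCR, normalized to three reference genes) in HepaRG cultures treated 48 h with chemicals, duplicate wells, 100 uM maximum with half-log dilutions; bidirectional fitting relative to 0.5% DMSO.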

Read-out in assay [6]: Lipase C (LIPC), LIPC (gene 3990)
In words: LTEA_HepaRG_LIPC: Life Technologies and Expression Analysis (LTEA) Assay for Lipase C (LIPC) using HepaRG (AID 2283514). In outline: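 In this multiplexed gene-expression screen, human HepaRG cultures received test chemicals for 48 h across eight concentrations with 100 uM highest, in duplicate. Values reflect LIPC mRNA induction or suppression versus DMSO vehicle, from normalized qRT-PCR.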

Read-out in assay [7]: Lipoprotein lipase (LPL), LPL (gene 4023)
The assay can be described thus: LTEA_HepaRG_LPL: Life Technologies and Expression Analysis (LTEA) Assay for Lipoprotein lipase (LPL) using HepaRG (AID 2283515). In outline: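 Concentration-response testing used half-log steps from 100 uM in 0.5% DMSO on human HepaRG cells, 48 h, duplicate wells. Phenobarbital 1 mM served as induction control; LPL mRNA was normalized to ACTB, GAPDH, POLR2A.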

Read-out in assay [8]: MicroRNA 122 (MIR122), gene 406906
The assay can be described thus: LTEA_HepaRG_MIR122: Life Technologies and Expression Analysis (LTEA) Assay for MicroRNA 122 (MIR122) using HepaRG (AID 2283516). Note: the transcript read is the microRNA miR-122. In outline:
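Changes in transcript abundance, up or down relative to 0.5% DMSO vehicle, were scored after 48 h chemical treatment of HepaRG cells (maximum 100 uM). Quantification used TaqMan qRT-PCR normalized to housekeeping genes.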

Read-out in assay [9]: matrix metalloproteinase-10 (MMP10), MMP10 (gene 4319)
The assay can be described thus: LTEA_HepaRG_MMP10: Life Technologies and Expression Analysis (LTEA) Assay for matrix metalloproteinase-10 (MMP10) using HepaRG (AID 2283517). In outline: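 In differentiated HepaRG cultures kept in 0.5% DMSO, test chemicals act for 48 h over an eight-point range with a top dose of 100 uM. Expression is then quantified by TaqMan RT-PCR against ACTB, GAPDH and POLR2A.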

Read-out in another assay: MYC, MYC (gene 4609)
In words: LTEA_HepaRG_MYC: Life Technologies and Expression Analysis (LTEA) Assay for MYC using HepaRG (AID 2283518). Put shortly:
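MYC transcript changes, up or down relative to 0.5% DMSO, from TaqMan qRT-PCR normalized to three housekeeping genes. Human HepaRG cultures received chemicals for 48 h at eight half-log concentrations up to 100 uM, in duplicate.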

Read-out in assay [10]: matrix metalloproteinase-3 (MMP3), MMP3 (gene 4314)
The assay can be described thus: LTEA_HepaRG_MMP3: Life Technologies and Expression Analysis (LTEA) Assay for matrix metalloproteinase-3 (MMP3) using HepaRG (AID 2283519). In outline: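 Human liver HepaRG cultures received chemicals (top concentration 100 uM, 0.5% DMSO) for 48 h in duplicate. MMP3 mRNA induction or loss was then assessed via TaqMan qRT-PCR with housekeeping-gene normalisation.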

Read-out in assay [11]: Paternally Expressed 10 (PEG10), PEG10 (gene 23089)
In words: LTEA_HepaRG_PEG10: Life Technologies and Expression Analysis (LTEA) Assay for Paternally Expressed 10 (PEG10) using HepaRG (AID 2283520).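 For AC50: PEG10 transcript by qRT-PCR normalised to ACTB GAPDH and POLR2A.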 In outline:
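After 48 h exposure of differentiated HepaRG cells (0.5% DMSO vehicle, eight concentrations up to 100 uM, duplicates), PEG10 mRNA was measured by TaqMan qRT-PCR. Values were normalised to endogenous control genes and analysed bidirectionally against vehicle.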

Read-out in assay [12]: Protein phosphatase 2A (PPP2R4), PTPA (gene 5524)
The assay can be described thus: LTEA_HepaRG_PPP2R4: Life Technologies and Expression Analysis (LTEA) Assay for Protein phosphatase 2A (PPP2R4) using HepaRG (AID 2283522). Put shortly: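 Using HepaRG cultures maintained in 0.5% DMSO, chemicals are tested 48 h at up to 100 uM in duplicate. Induction or suppression of PPP2R4 mRNA, measured by qRT-PCR, is fitted bidirectionally against the vehicle baseline.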

Read-out in assay [13]: Phosphatase and tensin (PTEN), PTEN (gene 5728)
In words: LTEA_HepaRG_PTEN: Life Technologies and Expression Analysis (LTEA) Assay for Phosphatase and tensin (PTEN) using HepaRG (AID 2283523). In outline: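 Expression of PTEN is quantified in the human liver line HepaRG following two days of dosing (top concentration 100 uM, half-log dilutions, 0.5% DMSO). Values derive from bidirectional curve fitting relative to DMSO controls.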

Read-out in assay [14]: solute carrier (SLC22A1), SLC22A1 (gene 6580)
The assay can be described thus: LTEA_HepaRG_SLC22A1: Life Technologies and Expression Analysis (LTEA) Assay for solute carrier (SLC22A1) using HepaRG (AID 2283524). In outline:
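Transcript induction or suppression of SLC22A1 in human HepaRG cultures is scored after 48 h chemical treatment, with DMSO (0.5%) as baseline for bidirectional fitting. Concentrations span eight half-log points topping at 100 uM.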

Read-out in assay [15]: Pyruvate Dehydrogenase Kinase 4 (PDK4), PDK4 (gene 5166)
In words: LTEA_HepaRG_PDK4: Life Technologies and Expression Analysis (LTEA) Assay for Pyruvate Dehydrogenase Kinase 4 (PDK4) using HepaRG (AID 2283525). Put shortly: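 Eight-point, half-log concentration series (max 100 uM, 0.5% DMSO) applied to differentiated HepaRG cells for 48 h in duplicate. Endpoint: PDK4 mRNA induction or repression by qRT-PCR against DMSO baseline.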

Read-out in assay [16]: NAD(P)H dehydrogenase [quinone] 1 (NQO1), NQO1 (gene 1728)
The assay can be described thus: LTEA_HepaRG_NQO1: Life Technologies and Expression Analysis (LTEA) Assay for NAD(P)H dehydrogenase [quinone] 1 (NQO1) using HepaRG (AID 2283526). In outline: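 In this assay, gene expression is read by qRT-PCR after 48 h exposure of HepaRG cells to eight concentrations (max 100 uM, half-log) in 0.5% DMSO. Each chemical runs in duplicate, and activity is scored relative to vehicle.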

Read-out in assay [17]: Nuclear factor erythroid 2-related factor 2 (Homo sapiens) (UniProt Q16236)
In words: LTEA_HepaRG_NFE2L2: Life Technologies and Expression Analysis (LTEA) Assay for Nuclear factor erythroid 2-related factor 2 (NFE2L2) Transcription Factor using HepaRG (AID 2283527).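 Note: TaqMan qRT-PCR transcript level normalised to ACTB GAPDH and POLR2A housekeeping genes.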 Put shortly: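 Human liver HepaRG line treated in duplicate for 48 h with an eight-point series topping at 100 uM. Gene expression of NFE2L2 by qRT-PCR, bidirectionally fitted against the vehicle control.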

Read-out in assay [18]: Keratin 19 (KRT19), KRT19 (gene 3880)
The assay can be described thus: LTEA_HepaRG_KRT19: Life Technologies and Expression Analysis (LTEA) Assay for Keratin 19 (KRT19) using HepaRG (AID 2283512). Put shortly:
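KRT19 transcript measured by TaqMan qRT-PCR, referenced to three housekeeping genes, after HepaRG cells received test chemicals for 48 h. Eight half-log concentrations, top 100 uM, 0.5% DMSO vehicle; increases and decreases both fitted.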

Read-out in assay [19]: Nuclear factor NF-kappa-B p105 subunit (Homo sapiens) (UniProt P19838)
In words: LTEA_HepaRG_NFKB1: Life Technologies and Expression Analysis (LTEA) Assay for Nuclear Factor Kappa B Subunit 1 (NFKB1) using HepaRG (AID 2283521).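 Note: TaqMan qRT-PCR transcript normalised to ACTB GAPDH and POLR2A housekeeping genes.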 In outline:
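Differentiated human HepaRG cells in serum-free induction medium with 0.5% DMSO were exposed for 48 h to eight half-log concentrations, top 100 uM, in duplicate. NFKB1 mRNA measured by Fluidigm TaqMan qRT-PCR, normalised to ACTB, GAPDH and POLR2A; bidirectional fit versus DMSO.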

Activity calls are given as the source filed them. Rule for the calls: active = hit-call score of the fitted dose curve at least 0.9, where 1 is the maximum; inactive = score below 0.9.

Nuclear factor erythroid 2-related factor 2 (Homo sapiens), sequence (Q16236 whole entry, looked up): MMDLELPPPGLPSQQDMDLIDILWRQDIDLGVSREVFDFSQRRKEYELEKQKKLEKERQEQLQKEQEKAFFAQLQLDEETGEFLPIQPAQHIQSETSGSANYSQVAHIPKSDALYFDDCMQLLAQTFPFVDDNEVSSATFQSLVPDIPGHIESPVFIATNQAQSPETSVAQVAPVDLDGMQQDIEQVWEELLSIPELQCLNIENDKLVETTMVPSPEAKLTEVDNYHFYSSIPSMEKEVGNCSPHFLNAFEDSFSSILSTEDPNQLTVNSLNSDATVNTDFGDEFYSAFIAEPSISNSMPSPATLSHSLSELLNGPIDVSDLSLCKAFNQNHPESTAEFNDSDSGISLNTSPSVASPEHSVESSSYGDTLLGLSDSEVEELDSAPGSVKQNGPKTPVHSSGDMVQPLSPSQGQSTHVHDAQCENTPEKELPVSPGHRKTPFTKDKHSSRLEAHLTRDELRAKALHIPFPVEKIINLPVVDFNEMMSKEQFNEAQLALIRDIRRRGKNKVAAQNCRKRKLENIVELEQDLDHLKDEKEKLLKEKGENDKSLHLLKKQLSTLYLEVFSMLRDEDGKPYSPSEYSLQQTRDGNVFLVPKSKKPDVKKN
Nuclear factor NF-kappa-B p105 subunit (Homo sapiens), sequence (P19838 whole entry, looked up): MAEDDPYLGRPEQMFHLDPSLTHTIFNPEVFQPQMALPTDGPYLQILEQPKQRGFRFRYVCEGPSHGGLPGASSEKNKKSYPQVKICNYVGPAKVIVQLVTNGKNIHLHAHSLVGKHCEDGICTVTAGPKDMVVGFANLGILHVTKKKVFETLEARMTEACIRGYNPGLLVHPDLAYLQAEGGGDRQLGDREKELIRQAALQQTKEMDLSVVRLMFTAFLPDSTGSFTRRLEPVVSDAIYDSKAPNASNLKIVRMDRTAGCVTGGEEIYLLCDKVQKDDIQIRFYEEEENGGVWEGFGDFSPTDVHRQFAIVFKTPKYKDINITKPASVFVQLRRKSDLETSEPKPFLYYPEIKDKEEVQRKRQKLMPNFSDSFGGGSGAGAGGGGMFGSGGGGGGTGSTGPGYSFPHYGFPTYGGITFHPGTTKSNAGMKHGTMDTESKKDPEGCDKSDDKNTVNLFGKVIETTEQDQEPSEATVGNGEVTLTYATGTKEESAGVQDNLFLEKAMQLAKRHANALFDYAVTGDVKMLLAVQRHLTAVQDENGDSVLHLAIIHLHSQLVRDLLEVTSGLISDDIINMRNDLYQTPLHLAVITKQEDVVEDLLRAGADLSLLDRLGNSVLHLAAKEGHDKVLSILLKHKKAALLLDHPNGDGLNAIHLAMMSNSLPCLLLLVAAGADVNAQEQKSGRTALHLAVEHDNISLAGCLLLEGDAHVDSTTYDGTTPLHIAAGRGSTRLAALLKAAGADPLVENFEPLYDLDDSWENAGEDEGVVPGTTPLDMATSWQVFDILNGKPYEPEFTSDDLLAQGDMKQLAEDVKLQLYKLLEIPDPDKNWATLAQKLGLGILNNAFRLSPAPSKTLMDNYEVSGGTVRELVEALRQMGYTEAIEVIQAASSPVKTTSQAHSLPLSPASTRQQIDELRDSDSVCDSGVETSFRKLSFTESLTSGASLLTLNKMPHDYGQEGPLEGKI

For `CCNc1nc(Cl)nc(NC(C)(C)C#N)n1`, the call in assay [1], in assay [2], in [3], in [4], in [5] and in [6] was inactive. Also, the outcome in assay [7] was “inactive”; in assay [8], “inactive”; in assay [9], “inactive”; with MYC, MYC (gene 4609), “inactive”; in assay [10], “inactive”; in assay [12], “inactive”. Further, the molecule was called inactive in [13], in assay [14], in [15], in assay [16] and in assay [17]. The AC50 (in general, the midpoint of the concentration-response curve, whichever way the signal moves) in [11] is 26.5 µM (active).

As for `COc1ccc(C(=CC(=O)N2CCOCC2)c2ccc(Cl)cc2)cc1OC`, the molecule was classed as inactive in assay [1], in [2], in [3], in assay [4], in assay [18] and in assay [5]. The outcome in [7] is “inactive”; in assay [8], “inactive”; in assay [9], “inactive”; in the assay with MYC, MYC (gene 4609), “inactive”; in [10] it was “inactive”; in assay [12], “inactive”. Further, the call in [13], in assay [14], in assay [15], in [16] and in assay [17] was inactive. The AC50 in assay [11] was 4.02 µM (active).

Turning to `Nc1nc(N)nc(NC2CC2)n1`, the molecule was called inactive in [1], in assay [2], in [3], in assay [4], in [18] and in assay [5]. In addition, the outcome in [8] was “inactive”; in assay [9], “inactive”; with MYC, MYC (gene 4609), “inactive”; in [10], “inactive”; in assay [11], “inactive”; in [12] it was “inactive”. Also, the call in assay [13], in assay [14], in assay [15], in [16] and in [17] was inactive.

As for `O=C(O)c1cc(Oc2ccc(C(F)(F)F)cc2Cl)ccc1[N+](=O)[O-]`, the call in assay [1], in [2], in assay [3], in [4], in assay [18] and in assay [5] was inactive. For the same molecule, the outcome in assay [8] is “inactive”; in assay [9], “inactive”; with MYC, MYC (gene 4609), “inactive”; in [10], “inactive”; in assay [19] it was “inactive”; in [12], “inactive”. Besides, the outcome in [14], in [16] and in assay [17] was inactive. Further, the AC50 in assay [11] is 50 µM (active); in assay [15], 42.1 µM (active).
